From PubChem
Rows were chosen to be rich in hits. Some 7.9% of all compounds tested hit in one or more screens of this group.
HT1080-NT tox: kills 2HG-producing HT-1080-NT fibrosarcoma cells. HT-1080-NT fibrosarcoma viability, CellTiter-Glo ATP luminescence, 48 h. Potency, µM (doses to about 46.1 µM), for the others: top-dose activity, negative = less viability, most hits filed as cytotoxic. actives 1.6% (n = 360,000). AID 686970;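 also: NT is the 2HG producing partner of a matched IDH1 knockdown line; 0% = DMSO-treated cells and -100% = media-only wells without cells; nearly all actives have a fitted effect of over 55% in size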
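HT-1080-NT; 750 cells/well; 5% FBS RPMI; 48 h compound, 37 degrees C; CellTiter-Glo luminescence; curve fitting and curve-class assignment.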
KB-3-1 tox: kills parental KB-3-1 adenocarcinoma cells; Potency, µM (titrated, usually from 46.1 µM), usual class: cytotoxic; KB-3-1 viability, CellTiter-Glo ATP luminescence, 72 h; actives 1.4% (n = 400,000); also: % is scaled to controls: 0 for no effect and ±100 for the full control effect; nearly all actives have a fitted effect of over 60% in size
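Parental KB-3-1 adenocarcinoma cells in phenol-red-free DMEM with 10% FBS were pin-treated with compounds at several concentrations, incubated 72 h at 37 °C, and viability read by CellTiter-Glo luminescence; concentration-effect curves were fitted after normalization.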
MCF10A rereplic: DNA re-replication induction in MCF 10a cells; MCF 10A DNA re-replication, Hoechst nuclear intensity, 48 h; Potency, µM (doses to about 46.1 µM), for the others: at the highest dose activity, positive = re-replication, hits mostly activators; actives 2.9% (n = 350,000); also: % of control where 0% means no effect; nearly all actives have a fitted effect of over 50% in size
HT1080 IDH1KD tx: HT-1080 IDH1 knockdown cell toxicity (counter line) | Potency, µM (series often up to 46.1 µM), inactives show at the top dose activity, negative = toxicity, usual class: cytotoxic | HT-1080 IDH1 knockdown viability, ATP luminescence, 48 h | actives 2% (n = 360,000);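 also: 0% = DMSO wells and -100% = cell-free medium wells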
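CellTiter-Glo luminescence after 48 h compound exposure at 37 degrees C of IDH1-knockdown HT-1080 cells in 5% FBS RPMI. %Activity scaled between DMSO wells and cell-free media wells, with curves fitted and assigned curve classes.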
SW480 rerep: DNA re-replication induction in SW480 cells | Potency, µM (series often up to 46.1 µM), for inactives: top-dose re-replication activation, hits mostly activators | actives 1.8% (n = 340,000) | SW480 DNA re-replication, Hoechst DNA content imaging, 48 h | AID 624297; also: % of control where 0% means no effect; nearly all actives have a fitted effect of over 55% in size
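Treated cells incubate 48 hr (37 C, 5% CO2), are stained 40 min with Hoechst, and nuclear fluorescence is enumerated; a rise in nuclei with high DNA signal marks re-replication.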
KB-V1 MDR tox: KB-V1 MDR subline cytotoxicity. KB-V1 MDR cells viability, CellTiter-Glo, 72 h. Potency, µM (titrated, usually from 46.1 µM), hits mostly cytotoxic. actives 3.4% (n = 400,000); also: % is scaled to controls: 0 for no effect and ±100 for the full control effect; nearly all actives have a fitted effect of over 60% in size
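KB-V1, DMEM (no phenol red) + 10% FBS; cpd pin-transferred, titration series; 72 h, 37 degrees C; CellTiter-Glo, luminescence. Data normalized, curve-fit.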
Active calls of the source: *; i = inactive; ? = inconclusive; nt = no result shown; ! = a repeat was not active; [ ] = dose if it differs, or a comment. Calls follow the shape of the dose curve; as a rule, active = well fitted curve in the direction sought with a large enough effect; inconclusive = small, poorly fitted or top-dose-only effect, or another doubt; inactive = no such curve, though single readings can be large; an effect the other way counts as inactive or inconclusive. Potency is read from the fitted curve at half-maximal effect.

SMILES	HT1080-NT tox	KB-3-1 tox	MCF10A rereplic	HT1080 IDH1KD tx	SW480 rerep	KB-V1 MDR tox
Cc1[nH]n2c(=O)cc(C(C)(C)C)nc2c1-c1ccccc1	-26%	7.3µM*	?	?	?	?
C[C@]12CC[C@H](O)CC1=CCC1C2CC[C@@]2(C)C1CC[C@@H]2NC(=O)[C@@H](N)Cc1ccccc1 (stereo not given in full)	-2%	i	?	-28%	?	i
COc1ccc(CC(=O)N2CCN(c3ccc(F)cc3)CC2)cc1	22%	i	2%	29%	-7%	i
O=C(COc1cccc(Oc2ccccc2)c1)Nc1ccc(SC(F)F)cc1	?	i	0.73µM*	?	7.3µM*	i
O=C1NC(c2ccc(Br)cc2)Nc2ccccc21 (stereo not given)	5.8µM*	?	18µM*	12µM*	?	6.5µM*
O=C1C(Nc2ccccc2)=C(NS(=O)(=O)c2ccccc2)C(=O)c2ccccc21	-17%	i	-2%	-14%	-1%	?
Cc1ccccc1NC(=O)Cn1cnc2c(oc3ccccc32)c1=O	1%	i	3%	4%	2%	18µM*
CCOc1ccc(Oc2ccccc2NC(=O)CCc2nc3ccccc3c(=O)[nH]2)cc1	-4%	i	nt	-19%	nt	?
Cc1ccc(C(=O)Nc2ccc3c(c2)OCO3)cc1NC(=O)c1ccco1	-21%	i	-4%	-3%	i[1.84 µM]	i
O=C(NC(c1ccc(Cl)cc1)c1cnccn1)C1CCN(CCCOc2ccccc2)CC1 (stereo not given)	?	i	nt	?	nt	i
COc1ccc(NC(=O)Cn2nnc(-c3ccccc3NS(=O)(=O)c3ccccc3)n2)cc1	-19%	23µM*	8%	?	-3%	2.9µM*
OCCNc1c2ccccc2nc2ccccc12	23µM*	?	-11%	23µM*	-4%	?
COc1cc([N+](=O)[O-])cc(/C=N/NC(=O)c2cccnc2)c1O	0%	?	6.5µM*	-2%	?	i
COc1ccc(-c2nc3ccc(NS(C)(=O)=O)cc3o2)cc1	nt	i	nt	nt	nt	i
CCOC(=O)Oc1c(OC)cc(C(=O)O[C@@H]2C[C@@H]3CN4CCc5c([nH]c6cc(OC)ccc56)[C@H]4C[C@@H]3[C@H](C(=O)OC)[C@H]2OC)cc1OC	15µM*	?	?	?	?	?
COc1ccc(CCNC(=O)C(=O)NCC2OCCN2S(=O)(=O)c2ccc(Br)cc2)cc1OC (stereo not given)	0%	i	7%	-4%	2%	i
Cc1noc2ncnc(Sc3c(Cl)cccc3Cl)c12	?	?	4.5µM*	?	?	?
CN(C)/C=C/C(=O)/C=C/c1ccc(Cl)cc1	12µM*	i	?	?	9%	i
Cc1nc2ccccc2n1Cc1ccc(Cl)cc1	?	?	?	?	?	7.3µM*
CCn1cc(C2=NCCO2)c2ccccc21	-6%	i	2%	1%	-10%	i
CCC(C)NC(=O)C1(O)c2cc(Br)ccc2NC(=O)N1c1cccc(OC)c1 (stereo not given)	-3%	i	-9%	-6%	-3%	i
O=C(Nc1ccccc1N1CCCC1)c1cc(Cl)ccc1Cl	4%	i	17%	1%	7%	i
COc1cc(CN2CCN(C(c3ccccc3)c3ccccc3)CC2)cc(OC)c1OC	-25%	i	0%	?	22%	i
COC(=O)C[C@H]1C=C[C@@H](NC(=O)NC2CCCCC2)[C@@H](CO)O1	19%	i	nt	6%	nt	i
